Drawing on the OligoGym collection, this text covers sensor-assay potency score (higher = more potent) for 40 sequences.
Note: reference of the scale not given here.

One test deals with PAFAH1B2. Put plainly: pooled miR-30 sensor sort-seq; sequence = guide strand. The note with it: shRNA.
With TTGTGCTGAGACATCCATCGGT, the sensor-assay potency score (higher = more potent) is 0.723. Still for that read-out and setting: with TTCTGCTGTATTTTCGTGGTTA the figure was 0.637; with TAATATTCTCCAGTTCTCCATT, -1.1. The sequence TTACAGTCCAAAACAAATCTGT had a sensor-assay potency score (higher = more potent) of 0.236. Still for that read-out and setting: with ATTTAAACAACAATCTTCCTTG the figure was 0.529; with TTAGTCTCCACAAAACATGTCT, -0.124; with TTCTTCTGCTGTATTTTCGTGG, -0.326. With TGTGCTGAGACATCCATCGGTC, the sensor-assay potency score (higher = more potent) was -0.024. For the sequence TACCCAGACAACAATGACCTTA, the sensor-assay potency score (higher = more potent) was -0.359.

The next test deals with PAG1. Described as above. The note with it: shRNA.
Sequence TAAATTTCACATAACCTGCTAT gave a sensor-assay potency score (higher = more potent) of 0.485. Same read-out and setting: with TACATAATAGAACATATCCTAA the figure was -0.651; with TTGCAAAATAATGACAACCAAC, -1.68; with TTGTTTTTGATAACTACCTTTC, -0.868. For TTTTTGTTTCTGTCCACCGAGG, the sensor-assay potency score (higher = more potent) is -1.07. Regarding TAATATTTGAAAACTCTTGGGG, the sensor-assay potency score (higher = more potent) was determined as 0.247. TTTTTTGTTTCTGTCCACCGAG: the sensor-assay potency score (higher = more potent) is -0.11. Sequence TTAAACTGTAGCATTAGCTCAA gave a sensor-assay potency score (higher = more potent) of 0.54. On the same count and under the same terms, with TTCTTGTGTAGTTATCTGCCTA the figure was -0.676; with TAAACTGTAGCATTAGCTCAAG, -0.488. As to TTACTGATGAGTACATAGCTGA, the sensor-assay potency score (higher = more potent) is -0.0368.

For TTTTCTTTTCTATATAGCGTTT, the sensor-assay potency score (higher = more potent) was -1.01.

A further test deals with PALB2. Described as above. The note with it: shRNA.
For the sequence TTGTTCTAACATAATATTCTGC, the sensor-assay potency score (higher = more potent) is -0.275.

Consider TATAGCTTTATTTACAAGGAGG, for which the sensor-assay potency score (higher = more potent) is -1.15.

As for TAAATTTTTACTTGCATCCTTA, the sensor-assay potency score (higher = more potent) is 0.122. TTCTTGAACTTGGTTGTCCTGT showed a sensor-assay potency score (higher = more potent) of 0.276. Regarding TTAGGAATGTATCAACACCTTT, the sensor-assay potency score (higher = more potent) was -0.84.

With TACAGCATCACACCCACGCTGA, the sensor-assay potency score (higher = more potent) is -0.615.

On to TTCCTGTGTATCTTCTACCAGG, for which the sensor-assay potency score (higher = more potent) is -0.953. Still for that read-out and setting: with TACATGGCTCTTTACAACCGGC the figure was -0.961; with TTGAATAAATAATTTTTCGTGC, -0.674.

TTTGTATAGGTAATCCTCCTGG: the sensor-assay potency score (higher = more potent) came to 0.029. The sequence TTTGCTACTGATTTCTTCCTGT showed a sensor-assay potency score (higher = more potent) of 0.661.

Turning to TAACATAATATTCTGCAGGAAA, the sensor-assay potency score (higher = more potent) was -1.13.

Another test concerns the target PALM2-AKAP2. The description is as above. The note with it: shRNA.
Turning to TCTGGCAACATCATTATCCAGG, the sensor-assay potency score (higher = more potent) was -0.478. As to TTTTAGATTTGTGTGTCTCATA, the sensor-assay potency score (higher = more potent) is -0.987. In turn, TTCTAATGCAGTATTGTTCTTT registered a sensor-assay potency score (higher = more potent) of 0.398.

TTGTTCTTTCTCATGCTCGTCA registered a sensor-assay potency score (higher = more potent) of 0.379.

Sequence TTTCTCATGCTCGTCATCCTCA had a sensor-assay potency score (higher = more potent) of 0.127.

TTGAATGGCATTCTGCACCAGG: the sensor-assay potency score (higher = more potent) is -0.555. With TTAGTCAGTGGCTTGTCTGAGT, the sensor-assay potency score (higher = more potent) came to 0.113.
